# ABCB6 inh 2 – inhibitors of human ABC transporter ABCB6; AID 602162; fluorescence ratio to DMSO, % at 10 µM; K562-ABCB6 porphyrin accumulation, flow cytometry, 1 h; active compounds read low; Q9NP58; actives 0.19% (n = 360,000);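 active = fluorescence ratio to DMSO below 75%, the collection mean minus 3 SD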;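 note: signal is porphyrin accumulated inside mitochondria; lower ratio means ABCB6 inhibition with less porphyrin fluorescence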
# NRP1-CendR mod – modulators of CendR peptide binding to human neuropilin-1; O14786; FAM-RPARPAR peptide binding to NRP-1, fluorescence polarization; inhibition, % at 25 µM; actives 0.85% (n = 360,000);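 active = inhibition or corrected inhibition above about 18%, plus a signal ratio from 0.5 to 1.5, limit read from the data, passing the limit was not always enough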
# iPSC survival up – enhancers of human iPSC single-cell survival; survival enhancement, % at 20 µM; hiPSC single-cell survival, ATPlite luminescence; 100% = ROCK inhibitor wells, 0% = DMSO; actives 0.044% (n = 360,000); in the data active = survival enhancement above about 18%;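 note: cells exposed to compounds for 16 hours before the ATP read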
# ARNT-TACC3 inh – disruptors of human ARNT/TACC3 interaction; AID 623870; actives 0.66% (n = 390,000); AlphaScreen His-ARNT PAS-B/GST-TACC3 binding, luminescence; TACC3 fragment carries E629A point mutation; inhibition, % at 9.99 µM;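 active = mean inhibition of replicates at least 50% and at least half of replicates each reaching 50%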
# INS-1E GSIS act – GLuc luminescence reporter in INS-1E cells, primary screen for activators of glucose-dependent secretion of insulin; INS-1E GLuc reporter insulin secretion, 2-3 h; activation, % at 16.6 µM; actives 0.61% (n = 370,000);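 active = lowest replicate activation of at least 40%, so every replicate reaches that level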
# Hits are given with their value; - = inactive; . = no result shown. Compounds with a hit are over-represented: about 1.8% of the library has one in this group of screens.
SMILES,ABCB6 inh 2,NRP1-CendR mod,iPSC survival up,ARNT-TACC3 inh,INS-1E GSIS act
O=c1cc(-c2ccccc2)[nH]c2ccc(F)cc12,-,23,-,-,.
c1ccc(NCCc2ccccn2)cc1,-,-,-,-,-
CCC(C)n1c(=S)[nH]c2ccccc2c1=O (centres undefined),-,28,-,-,-
Cc1ccccc1-c1ccc([C@H]2[C@@H](CO)N3C(=O)CN(C(=O)c4cccnc4)C[C@H]23)cc1,.,.,.,.,-
CN1CCN(CCC(=O)N/N=C/c2cc([N+](=O)[O-])ccc2O)CC1,-,-,-,75,-
COc1ccc(S(=O)(=O)N(C)C[C@H]2Oc3ncc(C#CC4(O)CCCC4)cc3C(=O)N([C@H](C)CO)C[C@@H]2C)cc1,.,.,.,39.1,-
CN1CCCC(OC(=O)c2ccc(C#N)cc2)C1 (centres undefined),-,-,-,-,57
O=c1[nH][nH]cc1C=Nc1ccc(Cl)cc1Cl,-,-,-,-,-
COC(=O)C1=C(C)N(Cc2ccccc2C(F)(F)F)C(=NCc2cccc(C(F)(F)F)c2)NC1c1ccc(C(F)(F)F)cc1 (centres undefined),.,.,.,.,103
O=c1[nH][nH]cc1C=Nc1ccccc1O,68,-,-,-,.
CCOC(=O)N1CCN(C(=O)c2ccc(CNS(=O)(=O)c3ccc(NC(C)=O)cc3)cc2)CC1,-,23,-,-,-
CC(C)c1ccc(NC(=O)C2Cc3c(-c4cccc(F)c4)ccnc3O2)cc1 (centres undefined),-,-,-,.,-
COc1ccc(S(=O)(=O)NC(=O)C2(C)CCN2C(=O)Cc2ccc(-c3ccccc3)cc2)cc1 (centres undefined),-,-,-,.,.
O=C(O)c1ccc(-c2nc(-c3ccccc3)c(-c3cccs3)[nH]2)cc1,-,-,-,-,53
COc1cc([N+](=O)[O-])cc(/C=N/NC(=O)Cn2nc(C)cc2C)c1O,-,-,-,63,-
Cc1ccc(S(=O)(=O)Nc2cc3c4c(c2)C(C)C(=O)N4CCC3)cc1 (centres undefined),-,-,-,-,-
O=C(NCCCN1CCCC1=O)Nc1ccc(Cl)cc1Cl,-,-,-,-,-
O=C(Nc1ccc(F)cc1F)c1ccccc1-c1ccccc1,-,31,-,-,-
O=C1C(C=NCc2ccccn2)=C(O)c2ccccc21,-,-,-,66,-
COc1cc(/C=N/NC(=O)C(C)n2nnc3ccccc32)ccc1O (centres undefined),-,-,-,-,52.8
CCNc1nc(C)nc2c1oc1ccccc12,67,-,-,-,67
COc1ccc(/C=N/NC(=O)c2ccc(COc3ccccc3Cl)o2)c(OC)c1C,-,-,-,-,152
C[C@@H]1CN([C@H](C)CO)C(=O)Cc2cc(NS(=O)(=O)c3ccccc3)ccc2O[C@H]1CN(C)Cc1ccc2c(c1)OCO2,.,.,.,-,-
O=[N+]([O-])c1ccc(C(O)CN2CCN(C/C=C/c3ccccc3)CC2)cc1 (centres undefined),-,-,-,-,51
CCOc1ccc(N=Cc2c(C)[nH]n(-c3nc4ccccc4[nH]3)c2=O)cc1,-,-,-,71.6,-
SMILES,ABCB6 inh 2,NRP1-CendR mod,iPSC survival up,ARNT-TACC3 inh,INS-1E GSIS act
CC(C)NC(=O)Nc1ccc2c(c1)C(=O)N(C)C[C@H](C)[C@H](CN(C)C(=O)OC(C)(C)C)O2,.,.,.,.,-
CC(=O)N1CC2(C1)[C@@H](c1ccc(-c3ccccc3C)cc1)[C@@H](CO)N2C(C)=O,.,.,.,.,-
Cc1nnc(NC(=O)c2ccc(S(=O)(=O)N(C)Cc3ccccc3)cc2)o1,-,-,-,46,.
O=C(NCc1ccco1)C1CCN(S(=O)(=O)c2cccc([N+](=O)[O-])c2)CC1,-,27.8,-,-,-
CCCN(C)C[C@H]1OCCCC[C@@H](C)Oc2ccc(NS(=O)(=O)c3cccs3)cc2C(=O)N([C@H](C)CO)C[C@@H]1C,.,.,.,.,-
O=C1NN(c2ccccc2)C(=O)/C1=C\c1ccccc1,-,-,-,8.4,-
COc1cc(OC)cc(C(=O)NC(=S)Nc2ccc3c4c(cccc24)CC3)c1,-,-,-,.,-
CC(C)CC(C(=O)O)C(C)CC(=O)Nc1ccn(-c2ccccc2)n1 (centres undefined),-,-,-,-,.
CN1C(=O)c2cc(NC(=O)C3CC3)ccc2OC[C@H]2O[C@@H](CC(=O)O)CC[C@@H]21,.,.,.,.,-
COc1ccc2c3c(n(C)c2c1)[C@H](CO)N(C(=O)c1ccncc1)CC31CCN(C)CC1,.,.,.,.,-
Cc1ccc(S(=O)(=O)Nc2ccc(C(=O)NCCCn3ccnc3)cc2)cc1[N+](=O)[O-],-,-,-,-,44
C/C(=N\N1C(=O)c2ccccc2NC1c1ccco1)c1ccccc1O (centres undefined),-,-,-,-,-
Cc1ccc(-c2nc3ncccn3c2N)cc1,.,-,.,.,-
O=S(=O)(Cc1ccccc1)NCC[C@H]1CC[C@H](NS(=O)(=O)c2ccccc2)[C@@H](CO)O1,.,.,.,-,-
CC(=O)Nc1ccc2c(c1)CC(=O)N(C)C[C@@H](C)[C@@H](CN(C)C(C)=O)O2,.,.,.,.,-
COc1ccc(OC)c(S(=O)(=O)N(C)CC(=O)Nc2ccc3c(c2)OCO3)c1,-,32,-,-,.
CCCCC(CC)C(=O)Oc1ccc(O)c(C(C)(C)C)c1 (centres undefined),-,-,-,-,511
F[B-](F)(F)COCc1ccccc1Br,-,-,-,-,56
COc1cc([N+](=O)[O-])cc(/C=N/NC(=O)Cn2nccc2C)c1O,-,-,-,71,-
CN1CCN(C(c2ccc(Cl)cc2)c2cc(Cl)c3cccnc3c2O)CC1 (centres undefined),-,-,-,-,-
CCNC(=O)Nc1ccc2c(c1)C(=O)N(C)[C@@H]1CC[C@@H](CC(=O)NCC3CCCCC3)O[C@H]1CO2,.,.,.,-,-
COC(=O)C1=C(C)N(Cc2cccc(C(F)(F)F)c2)C(=NCc2ccc(OC)cc2)NC1c1ccccc1C(F)(F)F (centres undefined),.,.,.,.,40
CN(Cc1ccccc1)C1=CC(=[N+]2CCCC2)CC(C)(C)C1,-,-,-,-,-
C/C=C/c1ccc([C@@H]2[C@@H](CO)N3CCCCN(S(=O)(=O)c4cccs4)C[C@@H]23)cc1,.,.,.,-,-
CCCC#Cc1cnc2c(c1)C(=O)N([C@H](C)CO)C[C@H](C)[C@H](CN(C)C(=O)NCCC)O2,.,.,.,-,-
